Source: PubChem (National Center for Advancing Translational Sciences (NCATS))
Cruzain inh Det: qHTS Assay for Promiscuous and Specific Inhibitors of Cruzain (with detergent); Cruzipain (Trypanosoma cruzi), P25779; purified cruzain, Z-FR-AMC fluorescence, 0.01% Triton; Potency, µM, for inactives: max response, negative = inhibition, most hits filed as inhibitors; 200,000 tested, 0.43% active;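 note: plate controls were neutral wells for no effect and buffer without enzyme for full effect; nearly all actives have a fitted effect of over 40% in size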
Target sequence (P25779 123-467 limits assumed): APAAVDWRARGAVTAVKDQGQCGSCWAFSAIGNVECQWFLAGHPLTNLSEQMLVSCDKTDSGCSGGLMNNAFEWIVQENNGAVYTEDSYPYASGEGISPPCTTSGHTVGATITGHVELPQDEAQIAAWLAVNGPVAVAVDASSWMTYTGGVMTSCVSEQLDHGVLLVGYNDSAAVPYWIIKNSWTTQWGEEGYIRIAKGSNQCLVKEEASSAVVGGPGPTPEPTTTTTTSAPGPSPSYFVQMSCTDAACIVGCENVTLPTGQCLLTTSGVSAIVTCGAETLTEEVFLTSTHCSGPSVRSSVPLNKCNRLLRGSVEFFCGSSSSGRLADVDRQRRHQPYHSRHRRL
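Cysteine protease activity tested under reducing, mildly acidic conditions (100 mM sodium acetate pH 5.5, 5 mM DTT) plus 0.01% Triton X-100. Cruzain 1.5 nM; substrate Z-FR-AMC 2 uM; 15 min compound preincubation at room temperature.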
Cruzain noTriton: qHTS Assay for Promiscuous and Specific Inhibitors of Cruzain (without detergent); purified cruzain, Z-FR-AMC fluorescence, no detergent; Potency, µM, without a hit: max response, negative = inhibition, most hits filed as inhibitors; 200,000 tested, 2.3% active;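 note: plate controls were enzyme without inhibitor for no effect and buffer without enzyme for full effect; nearly all actives have a fitted effect of over 40% in size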
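Purified cruzain at 1.5 nM, pre-incubated 15 min with compound at room temperature in 100 mM sodium acetate pH 5.5, 5 mM DTT, 0.00005% Triton X-100. Reaction started with 2 uM Z-FR-AMC; AMC fluorescence increase over 60 s gives rate.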
Starred values were filed as active, the others as inactive; ? = inconclusive. This is a sample that favours compounds with a hit; in the whole collection about 2.6% have one here. Calls come from the whole dose curve; as a rule, active = well fitted curve in the direction sought with a large enough effect; inconclusive = small, poorly fitted or top-dose-only effect, or another doubt; inactive = no such curve, though single readings can be large; an effect the other way counts as inactive or inconclusive. Potency is the fitted concentration of half-maximal effect.

SMILES	Cruzain inh Det	Cruzain noTriton
COC(=O)c1cccc(C23CC4(C2)[C@H](CN(Cc2ccc(-c5ccccc5)cc2)[C@@H]4c2ccccc2)C3c2ccc(Cl)nc2)c1 (stereo partly drawn)	2.4%	7.94µM*
O=C(c1ccc2c(c1)N(Cc1cccc(Cl)c1)C(=O)c1ccccc1S2(=O)=O)N1CCCCC1	-3.7%	1.9%
Cc1cc(C(=O)COC(=O)c2ccc(O)cc2)c(C)n1CC1COc2ccccc2O1 (stereo not drawn)	-4.1%	25.1µM*
Cc1ccc2sc3ccc(NC(=O)c4ccccc4Cl)cc3c(=O)c2c1	2.8%	25.1µM*
O=c1ccsn1Cc1ccccc1	?	12.6µM*
CCOCCCNC(=O)Cn1nc(CC)n2c(cc3c(OC)cccc32)c1=O	-0.9%	6.9%
CCCc1ccc(OC(=O)CSc2nnc(-c3cccs3)o2)cc1	-3.6%	-5.2%
O=C1C2C=CC=CC2=NC(=S)N1CCN1CCC(=C(c2ccc(F)cc2)c2ccc(F)cc2)CC1 (stereo not drawn)	-10.4%	12.6µM*
Cc1cccc(NC(=O)c2sc(-n3nc(C)c(Cc4ccc5c(c4)OCO5)c3C)nc2C)c1C	1.1%	-6.8%
CCOc1ccc(C(=O)NCC(=O)OCC(=O)c2ccc3c(c2)-c2ccccc2C3)cc1	-13.2%	?
CCC(C(=O)NCCc1ccccc1)n1nc(C)c2sc3ccccc3c2c1=O (stereo not drawn)	-3.0%	0.6%
COc1ccc(S(=O)(=O)N(C)CC(=O)Nc2ccc3c(c2)OCO3)cc1	-0.7%	-9.9%
Cc1ccc(C)c(N2CCN(C(=O)C3CCN(Cc4nc(-c5cccc(Cl)c5)oc4C)CC3)CC2)c1	-1.7%	-8.6%
CCC(CC)c1nnc(NC(=O)c2ccc(N3CCCCC3)c([N+](=O)[O-])c2)s1	-5.0%	0.3%
CC(=O)c1ccc(NS(=O)(=O)c2ccc(C)cc2)cc1	1.1%	5.5%
COc1ccc(-c2[nH]nc3c2C(c2ccccc2OC(=O)N2CCOCC2)C(C#N)=C(N)O3)cc1 (stereo not drawn)	1.3%	?
CC1=Nc2cc(C(=O)NCCc3ccc(Cl)cc3)ccc2Sc2ccc(C)cc21	-2.0%	10µM*
O=C(COc1ccccc1-c1nc(-c2ccccc2)no1)Nc1ccc([N+](=O)[O-])cc1	-5.3%	-8.6%
Cc1ccc(C(=O)CC(=O)COc2ccc(Cl)cc2C)cc1	-3.8%	11.1%
COc1ccc(-c2coc3cc4oc(=O)cc(-c5ccccc5)c4cc23)cc1F	1.2%	10µM*
COCC(=O)N1CCC2(CCCN(Cc3nccs3)C2)CC1	2.9%	3.3%
O=C(c1ccco1)N1CCN(c2c(-c3ccccc3)c3cc(Cl)ccc3[nH]c2=O)CC1	-2.8%	?
CCc1ccccc1NC(=O)C(CC)Sc1nc2cc3c(cc2c(=O)n1Cc1ccco1)OCO3 (stereo not drawn)	8.2%	2.7%
O=c1c2ccccc2nc(SCc2ccc([N+](=O)[O-])cc2)n1-c1ccc(Cl)cc1	-1.9%	12.6µM*
COc1ccc2c(C)c(CC(=O)NCCc3ccc(Cl)cc3)c(=O)oc2c1C	-0.2%	5.6%
SMILES	Cruzain inh Det	Cruzain noTriton
CC(=O)c1cccc(NC(=O)C(OC(=O)/C=C/c2ccc3c(c2)OCO3)c2ccccc2)c1 (stereo not drawn)	1.6%	10µM*
O=C(Cn1c(=O)n(Cc2ccco2)c(=O)c2ccccc21)Nc1cccc(F)c1	-9.5%	-19.1%
CCOc1ccccc1-n1nnc(-c2nc(-c3ccccc3)no2)c1N	0.9%	-0.7%
OCCN1CCN(C(c2ccccc2Cl)c2sc3nc(-c4ccco4)nn3c2O)CC1 (stereo not drawn)	-1.9%	-12.6%
CN(C)Cc1c(O)ccc2oc(Cc3ccccc3)cc12	-0.6%	-5.4%
Cc1cccc(C(=O)Nc2ccccc2C(=O)OCC(=O)Nc2ccc(C#N)cc2)c1	-5.2%	31.6µM*
Cc1ccc(Cl)cc1N1CCN(C(c2ccc(C#N)cc2)c2nnnn2C2CCCC2)CC1 (stereo not drawn)	1.9%	20µM*
COc1ccccc1CNC(=O)CCc1c(C)nn(-c2ccc(N3CCOCC3)nn2)c1C	-0.8%	-2.2%
Cc1ccccc1Nc1cc(C(=O)NCCCN2CCN(c3cccc(Cl)c3)CC2)c2ccccc2n1	-21.8%	?
Cc1ccc(NC(=O)CCCN2C(=O)COc3ccc(C)cc32)c(C)c1	-6.0%	-0.3%
CC(=O)c1c(C)oc2c(Cl)cc(NS(=O)(=O)c3cc(C)c(C)cc3C)cc12	3.6%	5.5%
COc1ccc(C(=O)Nc2ccc(C(=O)OCc3cc(=O)n4nc(C5CC5)sc4n3)cc2)cc1	-1.2%	7.5%
CC1(C)CC2CC(C)(CN2C(=O)COC(=O)CNC(=O)c2ccc(Cl)c(Cl)c2)C1 (stereo not drawn)	7.94µM*	7.94µM*
NC(Cc1ccccc1)(C(=O)O)C(=O)O	0.2%	0.4%
Cc1cc(C)c(S(=O)(=O)NCC(c2ccco2)S(=O)(=O)c2cccs2)c(C)c1 (stereo not drawn)	-4.1%	2.1%
CCOC(=O)c1ccc(N2C(=O)c3n[nH]c(-c4cccs4)c3C2c2ccc(C)cc2)cc1 (stereo not drawn)	-1.9%	-7.9%
COc1ccc(C2C(C#N)=C(N)N3C(=C2C#N)Sc2ccccc23)cc1 (stereo not drawn)	-6.5%	6.31µM*
Cc1cc(C)c2oc(-c3ccc(Cl)c(NC(=O)c4cccs4)c3)nc2c1	0.3%	-3.5%
O=C(CCCn1c(=O)c2cccn2c2ccc(F)cc21)NCCc1ccccc1	-1.2%	-11.2%
Cc1ccc(C)c(Cn2c(=O)n(CCCCC(=O)NCc3ccccc3Cl)c(=O)c3ccccc32)c1	-3.6%	-0.9%
Nc1nnc(SCCCC(=O)c2ccccc2)s1	-0.3%	2.4%
CC(=O)c1ccc(NC(=O)CN2C(=O)CN(C)C(=O)c3ccccc32)cc1	0.9%	15.6%
Cc1ccc2nc(SCc3nnc(-c4ccccc4)o3)[nH]c2c1	-25.3%	-18.5%
NC(=O)c1cn(-c2ccccc2)nc1-c1cc2ccccc2oc1=O	-3.2%	-0.8%
CCCN(CC1CC1)c1nc(N)c(C#N)c(CC#N)c1C#N	-6.2%	-8.9%
SMILES	Cruzain inh Det	Cruzain noTriton
O=C(Cn1c(=O)n(Cc2ccco2)c(=O)c2sc3ccccc3c21)Nc1ccccc1C(F)(F)F	-3.9%	8.0%
C=CCNC(=O)c1ccc(-c2nc(-c3ccc(Cl)c(Cl)c3)cs2)cc1	3.2%	20µM*
CC(=O)Nc1ccc(OC(=O)c2cc3cc(Br)cc(Br)c3oc2=O)cc1	-0.9%	20µM*
O=C(N/N=C\c1ccc(CNS(=O)(=O)c2ccc(Cl)cc2)o1)C(=O)Nc1ccc(Oc2ccccc2)cc1	-0.8%	7.94µM*
Cn1cnc([N+](=O)[O-])c1[Se]c1nc(N)nc2c1ncn2[C@@H]1O[C@@H](CO)[C@H](O)[C@@H]1O	-1.7%	3.4%
N#Cc1c(NC(=S)NC(=O)c2ccccc2)sc2c1CCN(CCc1ccccc1)C2	-15.2%	15.8µM*
CCCCSc1nnc(-c2ccc(C)cc2)c2ccccc12	-3.0%	14.3%
Cc1ccc(N(CC(=O)Nc2ccc(Br)c(C)c2)S(=O)(=O)c2cccs2)cc1	-5.1%	?
Cc1ccc(-c2csc(NC(=O)CCNC(=O)c3ccccc3Cl)n2)cc1	-7.2%	-8.7%
COc1ccc(CCNC(=O)C2(c3cccs3)CCOCC2)cc1	3.8%	4.5%
CCOC(=O)c1c(NC(=O)C2=C(C)NC(=S)NC2c2ccc(CC)cc2)sc(C)c1C (stereo not drawn)	-4.7%	10µM*
COc1ccc2[nH]cc(CCNc3nc(-c4ccc(C(=O)N(C)C)cc4)nc4ccccc34)c2c1	-4.3%	-3.9%
